Test results from PubChem BioAssay AID1159580 (chemical genetic matrix, 2015).
Where “and” joins values, the source holds several entries; their conditions need not be identical. Equal entries are not always repeated. In all, about 5,500 compounds went through this assay and about 2,000 (36%) were called active. Another 18% or so got no clear call; they are omitted. Rule as the data show it: active = normalized growth mostly below about 0.91 (no sharp cut-off); inconclusive = no clear call, values can overlap the other calls; inactive = mostly above about 0.92. Some of the results follow.

Assay: chemical genetic growth profiling, strain panel (AID 1159580);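 also: tested at 20 µM; growth read once vehicle control cultures reached saturation at 30 °C; 1 = growth at the plate median or of vehicle wells; lower values mean less growth of the strain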
Settings: S. cerevisiae deletion strains, growth OD

Measured: normalized growth

CN[C@@H]1[C@H](OC2[C@H](O[C@H]3[C@H](O)[C@@H](O)[C@H](N=C(N)N)[C@@H](O)[C@@H]3N=C(N)N)O[C@@H](C)[C@]2(O)C=O)O[C@@H](CO)[C@H](O)[C@H]1O (stereo not given in full)
inactive: locus YAL013W, strain DEP1, stronger effect = lower value 1 | locus YAL021C, strain ccr4, stronger effect = lower value 1 | locus YAL026C, strain drs2, stronger effect = lower value 0.993 | locus YAL030W, strain snc1, stronger effect = lower value 1.01 | locus YBL061C, strain skt5, stronger effect = lower value 1.01 | locus YBR009C, strain hhf1, stronger effect = lower value 0.988 | locus YBR021W, strain FUR4, stronger effect = lower value 1.02 | locus YBR023C, strain chs3, stronger effect = lower value 1 | locus YBR171W, strain sec66, stronger effect = lower value 1.01 | locus YBR229C, strain ROT2, stronger effect = lower value 1.02 | locus YBR231C, strain swc5, stronger effect = lower value 1.03 | locus YBR279W, strain paf1, stronger effect = lower value 0.999 | locus YCL011C, strain gbp2, stronger effect = lower value 0.992 | locus YCL016C, strain dcc1, stronger effect = lower value 0.98 | locus YCL029C, strain bik1, stronger effect = lower value 1.01 | locus YCL069W, strain vba3, stronger effect = lower value 1.01 | locus YCR088W, strain abp1, stronger effect = lower value 0.998 | locus YDL005C, strain med2, stronger effect = lower value 1.01 | locus YDL035C, strain GPR1, stronger effect = lower value 1.01 | locus YDL040C, strain nat1, stronger effect = lower value 0.999 | locus YDL074C, strain BRE1, stronger effect = lower value 1.01 | locus YDL101C, strain DUN1, stronger effect = lower value 1.01 | locus YDL134C, strain PPH21, stronger effect = lower value 1.01 | locus YDL185W, strain tfp1, stronger effect = lower value 0.996 | locus YDL192W, strain arf1, stronger effect = lower value 1.01 | locus YDR001C, strain nth1, stronger effect = lower value 0.987 | locus YDR069C, strain doa4, stronger effect = lower value 1.04 | locus YDR101C, strain arx1, stronger effect = lower value 1.01 | locus YDR137W, strain rgp1, stronger effect = lower value 1.03 | locus YDR159W, strain sac3, stronger effect = lower value 0.978 | locus YDR162C, strain NBP2, stronger effect = lower value 1 | locus YDR195W, strain ref2 1.04 | locus YDR297W, strain sur2, stronger effect = lower value 1.02 | locus YDR318W, strain mcm21, stronger effect = lower value 1.01 | locus YDR334W, strain swr1, stronger effect = lower value 1.01 | locus YDR335W, strain msn5, stronger effect = lower value 1.01 | locus YDR388W, stronger effect = lower value 1.02 | locus YDR392W, strain spt3, stronger effect = lower value 0.959 | locus YDR502C, strain sam2, stronger effect = lower value 1.02 | locus YEL003W, strain gim4, stronger effect = lower value 1.01 | locus YEL037C, strain rad23, stronger effect = lower value 1 | locus YEL061C, strain CIN8 (second series), stronger effect = lower value 1.01 | locus YEL061C, strain CIN8, stronger effect = lower value 1.01 | locus YER015W, strain faa2, stronger effect = lower value 1 | locus YER016W, strain bim1, stronger effect = lower value 0.987 | locus YER110C, stronger effect = lower value 1.03 | locus YER111C, strain swi4, stronger effect = lower value 1 | locus YER155C, strain BEM2 (second series), stronger effect = lower value 1.04 | locus YER155C, strain BEM2, stronger effect = lower value 0.995 | locus YER167W, strain BCK2, stronger effect = lower value 1.01 | locus YFR010W, strain ubp6, stronger effect = lower value 1.03 | locus YGL078C, strain dbp3, stronger effect = lower value 1 | locus YGL086W, strain mad1, stronger effect = lower value 1.01 | locus YGL167C, strain pmr1, stronger effect = lower value 1.02 | locus YGL173C, strain kem1, stronger effect = lower value 1.03 | locus YGL227W, strain vid30, stronger effect = lower value 0.998 | locus YGL240W, strain doc1, stronger effect = lower value 1.05 | locus YGL248W, strain PDE1, stronger effect = lower value 1.01 | locus YGL253W, strain hxk2, stronger effect = lower value 0.977 | locus YGR135W, strain pre9, stronger effect = lower value 1.01 | locus YGR229C, strain SMI1, stronger effect = lower value 1 | locus YGR252W, strain gcn5, stronger effect = lower value 1.01 | locus YHR013C, strain ard1, stronger effect = lower value 1.01 | locus YHR027C, strain rpn1, stronger effect = lower value 1 | locus YHR030C, strain SLT2, stronger effect = lower value 1.01 and 0.961 | locus YHR079C, strain IRE1 (second series), stronger effect = lower value 1.02 | locus YHR079C, strain IRE1, stronger effect = lower value 0.991 | locus YHR094C, strain hxt1, stronger effect = lower value 1.02 | locus YHR129C, strain ARP1, stronger effect = lower value 1.01 | locus YHR142W, strain chs7, stronger effect = lower value 1 | locus YHR200W, strain rpn10, stronger effect = lower value 1.02 | locus YIL066C, strain RNR3, stronger effect = lower value 1.02 | locus YIL073C, strain SPO22, stronger effect = lower value 1.05 | locus YIL125W, strain kgd1, stronger effect = lower value 1.01 | locus YIR030C, strain dcg1, stronger effect = lower value 1.01 | locus YJL092W, strain hpr5, stronger effect = lower value 1.01 | locus YJL095W, strain BCK1 (second series), stronger effect = lower value 1.01 | locus YJL095W, strain BCK1, stronger effect = lower value 1.01 and 0.996 | locus YJL115W, strain asf1, stronger effect = lower value 1.01 | locus YJL129C, strain trk1, stronger effect = lower value 1.02 | locus YJL134W, strain LCB3, stronger effect = lower value 1 | locus YJL154C, strain vps35, stronger effect = lower value 1 | locus YJL164C, strain tpk1, stronger effect = lower value 0.983 | locus YJL166W, strain qcr8, stronger effect = lower value 1.02 | locus YJL168C, strain set2, stronger effect = lower value 1.01 | locus YJL187C, strain SWE1 (second series), stronger effect = lower value 1.02 | locus YJL187C, strain SWE1, stronger effect = lower value 1.01 | locus YJR043C, strain POL32, stronger effect = lower value 1.01 | locus YJR066W, strain TOR1, stronger effect = lower value 0.978 | locus YJR075W, strain HOC1, stronger effect = lower value 1.01
